Laboratory results as given in PubChem BioAssay.
Calls of active or inactive are those of the source. Unless noted, how the calls were made is not given here.

Experiments:
[1] = test system: XIP peptide (Xip251-270) binding; experiment: XIP fragment 251-270 binding compounds – biochemical, small-molecule microarray, fluorescence 635/667 nm, 0.1 µg/mL protein, primary screen (AID 1182); conditions: fluorescent protein binding, 635 nm, higher = more signal, called active from +8 up or from −8 down
XIP peptide (Xip251-270) = experiment: compounds binding XIP fragment 251-270 – biochemical, small-molecule microarray, fluorescence 635/667 nm, 0.5 µg/mL protein, primary screen (AID 1183); conditions: fluorescence 635 nm, higher = more signal
[2] = blood-stage malaria parasite viability loss – strain 3D7, DAPI fluorescence, 100 nL, primary screen (AID 1184);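 further: parasites grown inside human red blood cells in medium with human serum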; conditions: P. falciparum 3D7 growth, 3 d, higher = more signal
[3] = target: Homeobox protein Hox-A13 (Mus musculus) (UniProt Q62424); experiment: disruptors of Hoxa13 oligonucleotide interaction – biochemical, fluorescence polarization, labeled oligonucleotide, primary screen (AID 1185); conditions: Hoxa13:DNA binding, 15 min, higher = more signal, called active from +8 up or from −8 down
Homeobox protein Hox-A13 (Mus musculus), sequence (Q62424 whole entry, looked up): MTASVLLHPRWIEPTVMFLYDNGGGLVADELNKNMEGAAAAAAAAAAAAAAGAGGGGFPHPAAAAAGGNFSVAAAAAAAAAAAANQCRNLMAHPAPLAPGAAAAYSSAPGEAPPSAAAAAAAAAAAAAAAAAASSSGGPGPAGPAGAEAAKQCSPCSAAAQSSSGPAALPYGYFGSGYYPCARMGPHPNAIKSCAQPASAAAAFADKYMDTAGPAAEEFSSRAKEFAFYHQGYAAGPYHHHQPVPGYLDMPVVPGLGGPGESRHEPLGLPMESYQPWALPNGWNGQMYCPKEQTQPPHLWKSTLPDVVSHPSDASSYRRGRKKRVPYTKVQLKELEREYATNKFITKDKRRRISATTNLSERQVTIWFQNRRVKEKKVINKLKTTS

[4] = blockers of DNA damage checkpoint Chk1 activation – imaging, HeLa, hydroxyurea, phospho-Chk1 antibody, percent positive cells, primary screen (AID 1186); conditions: hydroxyurea-induced phospho-Chk1 immunofluorescence imaging, higher = more signal
[5] = blockers of DNA damage checkpoint Chk1 activation – imaging, HeLa, hydroxyurea, phospho-Chk1 nuclear intensity, primary screen (AID 1187); conditions: hydroxyurea-induced phospho-Chk1 immunofluorescence imaging, higher = more signal

SMILES | composite z-score [1] | composite z-score (XIP peptide (Xip251-270)) | z-score [2] | z-score [3] | z-score [4] | z-score [5]
[N-]=[N+]=NCc1ccccc1[C@@H]1OC(c2ccc(OCCCO)cc2)=N[C@]1(Cc1ccccc1)C(N)=O | 0.906 (inactive) | 0.689 | -2.13 | -3.49 (inactive) | -0.395 (inactive) | -0.0798 (inactive)
COCCOC(=O)N1C(=O)[C@@]2(c3cc(C#CCCO)ccc31)[C@H](C(N)=O)[C@H]1C(=O)O[C@H](c3ccccc3)[C@H](c3ccccc3)N1[C@@H]2c1ccc(O)cc1 | -0.13 (inactive) | -0.452 | 2.08 | -4.08 (inactive) | 0.0513 (inactive) | -0.0312 (inactive)
COC(=O)[C@@]1(Cc2ccc(OC)cc2)[C@H]2c3cc(C(=O)N4CCCC4)n(Cc4ccc(O)c(OC)c4)c3C[C@H]2CN1C(=O)c1ccccc1 | 1.29 (inactive) | 0.575 | -1.65 | -4.69 (inactive) | 0.449 (inactive) | 0.27 (inactive)
O=C1c2ccccc2[C@](Cc2ccccc2I)(C(=O)NCCN2CCOCC2)[C@H](c2ccc(CO)cc2)N1C1CCCCC1 | 0.45 (inactive) | 0.652 | -1.79 | -5.61 (inactive) | 0.16 (inactive) | -6.65 (inactive)
C=C(C(=O)CC[C@@H](OC(=O)c1cccnc1)c1ccccc1OCCO)C(C)C | 0.79 (inactive) | 0.209 | -2.27 | -3.56 (inactive) | 0.434 (inactive) | 0.993 (inactive)
CCCCN1CC=CC23O[C@@H]4C=CCCOC(=O)C4[C@H]2C(=O)N(CCCCCCO)[C@@H]3C1=O (some centres not stated) | 0.249 (inactive) | 0.847 | -0.35 | -4.29 (inactive) | 0.809 (inactive) | 0.79 (inactive)
C=C(CCCC)/C(=C/C[C@H](OC(C)=O)c1ccccc1OCCO)c1cc(C(=O)OC)ccc1OC | 0.0757 (inactive) | -0.167 | -2.66 | -3.55 (inactive) | -0.836 (inactive) | -0.714 (inactive)
C=C(COC)/C(=C/C[C@@H](OC(=O)c1ccncc1)c1ccc(CO)o1)c1cc(C(=O)OC)ccc1OC | 0.215 (inactive) | 0.838 | -0.644 | -4.26 (inactive) | -0.255 (inactive) | -0.162 (inactive)
O=C(c1ccccc1)N1C(=O)[C@]2(COC(c3ccc(OCCCO)cc3)=N2)Cc2ccccc21 | 0.819 (inactive) | 0.908 | -2.14 | -5.86 (inactive) | -0.255 (inactive) | -0.361 (inactive)
NC(=O)NCC#Cc1ccc2c(c1)[C@]1(C(=O)N2)[C@H](C(N)=O)[C@H]2C(=O)O[C@H](c3ccccc3)[C@H](c3ccccc3)N2[C@@H]1c1ccc(O)cc1 | 1.49 (inactive) | 0.109 | -0.19 | -5.36 (inactive) | 0.0619 (inactive) | 0.044 (inactive)
CC(C)C[C@@H]1NC(=O)[C@@H]2C[C@H](C(=O)NCc3ccc(F)cc3)[C@H](c3cccc(OCCO)c3)N2C1=O | 0.832 (inactive) | 0.421 | 0.124 | -3.95 (inactive) | 0.465 (inactive) | 0.554 (inactive)
CCOC(=O)C[C@H]1[C@H](OC(=O)c2ccc(C(=O)c3ccccc3)cc2)[C@@H](NC(=O)c2ccc3ccccc3n2)c2cc(OCCCO)ccc2N1C(=O)c1ccccc1 | -0.021 (inactive) | 0.545 | -0.894 | -1.37 (inactive) | 0.645 (inactive) | 0.334 (inactive)
C=CCC(OC(C)=O)[C@@H]1[C@@H](N(Cc2cc3ccccc3o2)C(=O)c2cccc3ccccc23)c2cc(OCCCO)ccc2N1C(=O)c1ccc(-c2ccccc2)cc1 (some centres not stated) | 0.277 (inactive) | 0.287 | -3.01 | -0.424 (inactive) | 0.0396 (inactive) | 0.577 (inactive)
COc1cc2c(cc1O)C(C1CC1)N(Cc1sc3ccccc3c1Cl)CC2 (configuration not stated) | 0.275 (inactive) | 0.637 | -1.23 | -2.44 (inactive) | -0.147 (inactive) | 0.302 (inactive)
COCC(=C=CC[C@@H](O)c1cccc(OCCO)c1)C[C@@H](O)c1ccccn1 | 1.36 (inactive) | 0.141 | -1.2 | -4.8 (inactive) | -1.08 (inactive) | -0.725 (inactive)
[N-]=[N+]=Nc1ccccc1[C@@H]1OC(c2ccc(OCCCO)cc2)=N[C@]1(Cc1ccccc1)C(=O)N1CCOCC1 | 0.665 (inactive) | 0.632 | -2.32 | -4.82 (inactive) | -0.208 (inactive) | -0.0135 (inactive)
C=CCC(OC(C)=O)[C@@H]1[C@@H](N(Cc2ccc(-c3cccc(C(F)(F)F)c3)o2)C(=O)c2ccc(C)cc2)c2cc(OCCCO)ccc2N1C(=O)Cc1ccc2ccccc2c1 (some centres not stated) | 0.332 (inactive) | -0.0506 | 0.337 | -0.62 (inactive) | -0.385 (inactive) | -0.709 (inactive)
